# In PubChem BioAssay (NCI):
# Where “and” joins values, the source holds several entries; their conditions need not be identical. Equal entries are not always repeated. Compounds without any hit were thinned out: in the full panel of roughly 83,000, 20% have a hit.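 Negative percent growth values reflect cell death: -40 means 40% of the cells present at the start died, and -100 means all died.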 Calls of active or inactive are those of the source. How the source made its calls: active means growth percent below 10; inactive means the rest.
# Legend:
# Assay in all cases: NCI-60 one-dose screen, 48 h (100 = growth as untreated, 0 = no growth, -100 = all killed)
# Conditions in all cases: 10 µM unless noted
# [1] = tested on: MDA-MB-435 melanoma
# [2] = tested on: SW-620 colon
# [3] = tested on: MCF7 breast
# [4] = tested on: HCT-116 colon
# [5] = tested on: HCC-2998 colon
# [6] = tested on: KM12 colon
# [7] = tested on: BT-549 breast
smiles,measurement,setting,value
COc1ccc2cc3[n+](cc2c1OC)CCc1cc2c(cc1-3)OCO2,growth,[1],59% (inactive) and 66.2% (inactive)
same,growth,[2],79.3% (inactive) and 92.3% (inactive)
same,growth,[3],61.9% (inactive) and 76.9% (inactive)
same,growth,[4],68.5% (inactive) and 89.6% (inactive)
same,growth,[5],56% (inactive) and 96.8% (inactive)
same,growth,[6],40.7% (inactive) and 30.1% (inactive)
O=[N+]([O-])c1ccc(/C=N\NC(=S)Nc2ccc(F)cc2)cc1,growth,[7],97.9% (inactive)
same,growth,[1],109% (inactive) and 101% (inactive)
same,growth,[2],106% (inactive) and 94.1% (inactive)
same,growth,[3],89% (inactive) and 97.8% (inactive)
same,growth,[4],71.7% (inactive) and 53% (inactive)
same,growth,[5],106% (inactive) and 87.6% (inactive)
same,growth,[6],98.6% (inactive) and 81.3% (inactive)
COc1ccc(-c2nc3ccccc3c(=S)n2OC(C)=O)cc1,growth,[3],8.58% [25 µM] (active) and -23% [25 µM] (active)
CC(C)N=c1cc2n(-c3ccc(Cl)cc3)c3ccccc3nc-2cc1Nc1ccc(Cl)cc1,growth,[7],41.2% (inactive) and 11.6% (inactive) and -4.5% (active)
same,growth,[1],-25.6% (active) and -22.8% (active) and -46.2% (active)
same,growth,[2],13.4% (inactive) and 9.23% (active) and 6.7% (active)
same,growth,[3],11.9% (inactive) and 18.4% (inactive) and 10.5% (inactive)
same,growth,[4],-54.6% (active) and -63.1% (active) and -82.7% (active)
same,growth,[5],16.8% (inactive) and -34.4% (active) and -17.4% (active)
same,growth,[6],12.6% (inactive) and 5.23% (active) and -1.86% (active)
CNC(=O)c1cccnc1,growth,[7],101% (inactive)
same,growth,[1],105% (inactive)
same,growth,[2],106% (inactive)
same,growth,[3],105% (inactive)
same,growth,[4],103% (inactive)
same,growth,[5],110% (inactive)
same,growth,[6],110% (inactive)
CCN(CC)CCC(CNc1c2ccc([N+](=O)[O-])cc2nc2cc(OC)c(OC)cc12)c1ccccc1 (stereo not given),growth,[7],-33.9% (active) and -92.7% (active)
same,growth,[1],-92.2% (active) and -97.3% (active)
same,growth,[2],6.7% (active)
same,growth,[4],-69% (active) and -89.1% (active)
same,growth,[5],-98.9% (active)
same,growth,[6],-63.5% (active) and -100% (active)
O=C(O)c1cc(C(=O)O)cc([N+](=O)[O-])c1,growth,[7],102% (inactive)
same,growth,[1],99% (inactive)
same,growth,[2],107% (inactive)
same,growth,[3],104% (inactive)
same,growth,[4],101% (inactive)
same,growth,[6],109% (inactive)
O=C1C=CC=C/C1=C1\N=C(c2ccccc2OCC(=O)c2ccc(Br)cc2)SS1,growth,[3],77.7% [100 µM] (inactive) and 77% [100 µM] (inactive)
CCOC(=O)C(CNc1ccccc1)C(=O)OCC,growth,[1],108% (inactive)
same,growth,[2],104% (inactive)
same,growth,[3],99.5% (inactive)
same,growth,[4],104% (inactive)
same,growth,[5],102% (inactive)
same,growth,[6],106% (inactive)
NC(=S)Nc1[nH]c(=S)nc2c1SC1=N/C(=C\c3ccco3)C(=O)N12,growth,[3],20.2% [100 µM] (inactive) and 4.03% [100 µM] (active)
CC(=O)c1ccccc1O,growth,[7],95.9% (inactive) and 110% (inactive) and 91.1% (inactive)
same,growth,[1],105% (inactive) and 111% (inactive) and 109% (inactive)
same,growth,[2],103% (inactive) and 105% (inactive) and 113% (inactive)
same,growth,[3],102% (inactive) and 94% (inactive) and 101% (inactive)
same,growth,[4],97.8% (inactive) and 92.6% (inactive) and 101% (inactive)
same,growth,[5],99.7% (inactive) and 102% (inactive) and 97.2% (inactive)
same,growth,[6],103% (inactive) and 100% (inactive) and 110% (inactive)
OCc1ccccn1,growth,[1],103% (inactive)
same,growth,[2],104% (inactive)
same,growth,[3],95.3% (inactive)
same,growth,[4],104% (inactive)
same,growth,[5],109% (inactive)
same,growth,[6],110% (inactive)
COc1cc(/C=N/Nc2nc3c([nH]2)c(=O)n(C)c(=O)n3C)ccc1O,growth,[7],103% (inactive) and 112% (inactive)
same,growth,[1],104% (inactive) and 116% (inactive)
same,growth,[2],105% (inactive) and 110% (inactive)
same,growth,[3],97% (inactive) and 95.2% (inactive)
same,growth,[4],100% (inactive) and 108% (inactive)
same,growth,[6],67.6% (inactive) and 79.4% (inactive)
CC(C)=CC(O)C/C(C)=C/CC/C(C)=C/CCC1(C)C(CCCO)/C(=C(/C)C=O)CCC1(C)O (stereo not given),growth,[3],-22.6% [100 µM] (active) and -6.67% [100 µM] (active)
Oc1c(CN2CCCCC2)ccc2cccnc12,growth,[7],94.7% (inactive) and 63.4% (inactive)
same,growth,[1],63.9% (inactive)
same,growth,[2],44% (inactive) and 44.7% (inactive)
same,growth,[3],38.9% (inactive)
same,growth,[4],10.1% (inactive) and 15.2% (inactive)
same,growth,[5],96.5% (inactive) and 59.7% (inactive)
same,growth,[6],44.5% (inactive) and 32.6% (inactive)
CCCCC1C(=O)N(c2ccc(S(=O)(=O)Nc3ccccn3)cc2)N(c2ccc(O)c(C(=O)O)c2)C1=O (stereo not given),growth,[3],121% [100 µM] (inactive) and 87.3% [100 µM] (inactive)
CC1CC(=O)N(N(C)C)C(C#N)(C#N)C1(C#N)C#N (stereo not given),growth,[3],-67.7% [100 µM] (active) and -85.9% [100 µM] (active)
Cc1ccc(NC(=O)/C(=N\NC(N)=O)c2c(O)c3ccccc3[nH]c2=O)cc1,growth,[3],92.8% [100 µM] (inactive) and 85.4% [100 µM] (inactive)
COc1cc2c(cc1-c1coc3cc(O)ccc3c1=O)OCO2,growth,[3],67.5% [100 µM] (inactive) and 58.5% [100 µM] (inactive)
CC(C)O/N=C/c1cc(NC(=S)OC(C)C)ccc1Cl,growth,[3],-77.4% [100 µM] (active) and 3.65% [100 µM] (active)
COC(=O)C1CCC(=O)N1CN(C(C)=O)c1cccc(O)c1 (stereo not given),growth,[3],90.1% [100 µM] (inactive) and 83.5% [100 µM] (inactive)
CCOc1cc2c(cc1O)C=C[C@@H]1[C@@H]2CC[C@]2(C)[C@@H](O)CC[C@@H]12,growth,[3],-21% [100 µM] (active) and -100% [100 µM] (active)
O=C(NC1=NC2C=CC([N+](=O)[O-])=CC2S1)C(=O)Nn1c(=S)[nH]c2ccccc2c1=O (stereo not given),growth,[3],52.7% [100 µM] (inactive) and 8.91% [100 µM] (active)
CC(C)=CCc1c(OC(=O)c2c(C)cc(O)cc2O)cc(CO)c(CO)c1O,growth,[3],-58.6% [100 µM] (active) and -100% [100 µM] (active)
Clc1ccc(C2C3COc4ccccc4C3=NN2c2ccccc2)cc1 (stereo not given),growth,[3],12.9% [100 µM] (inactive) and -27.8% [100 µM] (active)
C=C(CCC(C(=O)O)C1CCC2(C)C3=C(CCC12C)C1(C)CCC(O)C(C)(C)C1CC3)C(C)C (stereo not given),growth,[3],-52.5% [100 µM] (active) and -56.2% [100 µM] (active)
Fc1ccc(Nc2nc(Cl)c3[nH]cnc3n2)cc1Cl,growth,[3],53.5% [100 µM] (inactive) and 7.87% [100 µM] (active)
COC(=O)C(C(=O)C(=O)NC1Nc2ccc(C)cc2S1)c1nc2ccc(Cl)cc2[nH]c1=O (stereo not given),growth,[3],79.7% [100 µM] (inactive) and 65.5% [100 µM] (inactive)
COc1ccc(N=C(C)C(C)=Nc2ccc(OC)cc2)cc1,growth,[3],38.9% [100 µM] (inactive) and 11.1% [100 µM] (inactive)
CC1C2(C)OC(=N)C(C#N)(C(c3cccc([N+](=O)[O-])c3)O2)C1(C#N)C#N (stereo not given),growth,[3],98.4% [100 µM] (inactive)
